# Source: PubChem BioAssay (National Center for Advancing Translational Sciences (NCATS))
# In the library only some 0.65% were active in any assay of this set; here they are far more common.
# SARS PLpro yeast-1 – blocks SARS-CoV papain-like protease in a yeast assay | AID 485353 | Potency, µM (doses to about 32.9 µM), without a hit: at the highest dose activity, positive = growth rescue, most hits filed as activators | actives 0.19% (n = 330,000) | S. cerevisiae expressing SARS-CoV PLpro, growth rescue; further: potency means the concentration at half of the fitted maximal effect; 0% is about no effect; nearly all actives have a fitted effect of over 55% in size
# AMA1 RON2 block – disrupts binding of P. falciparum AMA1 to RON2; AlphaScreen AMA1-biotinylated RON2 peptide binding; Potency, µM (doses to about 58.2 µM), inactives show top-dose activity change, negative = inhibition, usual class: inhibitors; actives 0.2% (n = 360,000); AID 720542; active means well fitted inhibition curve with a large enough effect; inconclusive means small, poorly fitted or top-dose-only effect; inactive means no such curve, though single readings can be large or run the other way;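 further: potency means the concentration at half of the fitted maximal effect; 0% = vehicle wells and -100% = peptide control; nearly all actives have a fitted effect of over 45% in size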
#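 AMA1 (3D7) with his tag at 25 nM final met compounds first, then biotinylated RON2 peptide at 25 nM; detection used donor plus acceptor beads, 10 µg/mL apiece, read by AlphaScreen after 30 min at room temperature.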
# NS1 inh – inhibitors of influenza NS1 protein function; AID 2326; Potency, µM (top dose mostly 46.1 µM), for the others: top-dose activity, positive = more growth; actives 0.4% (n = 270,000); further: potency means the concentration at half of the fitted maximal effect; actives are rising curves; nearly all actives have a fitted effect of over 50% in size
#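 S. cerevisiae expressing influenza A NS1, grown in glucose, washed, then diluted 1:100 into pH 6.0 -URA galactose medium with 23 nl compound. Growth recovery read as OD600; NS1-free strain serves as control.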
# SARS PLpro yeast-2 – Inhibits SARS-CoV PLP in yeast, hit validation; yeast expressing SARS-CoV PLpro, growth phenotype rescue; calls only; actives 19% (n = 1,000); shares compounds with SARS PLpro yeast-1; call rule not given here
# An asterisk follows results filed as active; i = inactive; ? = inconclusive; · = not tested or not shown; + = active, no number; [ ] = remark or other dose. Unless noted, the call rests on the fitted dose curve.
SMILES,SARS PLpro yeast-1,AMA1 RON2 block,NS1 inh,SARS PLpro yeast-2
Cc1ccc(OCC(=O)NC(=S)Nc2ccc(S(=O)(=O)Nc3cc(C)on3)cc2)c(Br)c1,-5%,13%,2%,·
Cc1c(C(=O)N2CCCCCC2)c(S(=O)(=O)NCc2ccccc2Cl)c(C)n1C,1%,-5%,6%,·
O=C1OCCN1C(=O)[C@H]1[C@H](c2ccc([N+](=O)[O-])cc2)C(c2ccccc2)=NN1c1ccccc1,15%,-19%,·,·
CCn1c2ccccc2c2cc(N=C3SC(CC(=O)Nc4ccccc4OC)C(=O)N3CCOC)ccc21 (configuration not stated),10%,-1%,?,·
COc1ccc(CC(=O)Nc2ccncc2Cl)cc1,-1%,-11%,1%,·
CCCCN1C(=O)C(CC(=O)NCCc2ccccn2)CC(C(=O)N(C(C)C)C(C)C)=C1C (configuration not stated),·,125%,·,·
CCC(C)C(=O)Nc1nccs1 (configuration not stated),10µM*,12%,-33%,i
Cc1ccc(OCC(=O)NCCN2CCOCC2)cc1C,2%,0%,0%,·
Cc1csc(N/N=C/c2ccc(O)c([N+](=O)[O-])c2)n1,10µM*,-20%,-82%,+
COc1ccc(OC)c(C2C=C(C34CC5CC(CC(C5)C3)C4)NC(=S)N2)c1 (configuration not stated),?,-20%,18%,+
CCOC(=O)N1CCN(c2cc(NCCC(=O)O)c3c4c(onc24)-c2ccccc2C3=O)CC1,-4%,?,-8%,·
COc1cc(OC)c2c3c(c(C4CCCCC4)nc2c1)CCC3,·,10%,·,·
COc1cccc(C(CNC(=O)C2CCN(C(=O)Nc3ccccc3)CC2)N(C)C)c1 (configuration not stated),?,12%,·,i
c1cncc(-c2ccc3ncnc(NCc4ccc5c(c4)OCO5)c3c2)c1,4%,·,·,i
CCOC(=O)c1c(C)[nH]c2cc(Br)c(O)cc12,-10%,10%,-30%,·
Cc1cc(C)nc(N/N=C/C=C/c2ccccc2)n1,-33%,26%,-9%,·
CN(C)NC(=S)Nc1ccc(Cl)cc1,11µM*,32%,30%,+
C[C@@H]1COc2cc(N3CCN(Cc4ccccc4F)CC3)ccc2S(=O)(=O)N1,·,3%,·,·
CCCCOC(=O)Oc1ccc2c(=O)c(Oc3cc(C)cc(C)c3)coc2c1,?,3%[2.32 µM],8%,i
O=C(NC1CCCC1)C(=O)N(Cc1cccnc1)C(C(=O)NC1CCCC1)c1ccco1 (configuration not stated),0%,-8%,0%,·
Cc1ccc(-c2cc(=O)c3cc(F)ccc3[nH]2)cc1,?,-2%,11%,i
COc1ccc(NC(=O)c2nc(C)n(-c3ccc([N+](=O)[O-])cc3)n2)cc1,-5%,-2%,·,·
C[C@H](CO)NC(=O)c1nc[nH]c1C(=O)N[C@H](C)c1ccccc1,·,6%,·,·
FC(F)(F)c1ccc(/C=N/N2CCN(Cc3cccc4ccccc34)CC2)cc1,1%,-2%,8%,·
CC(=O)N(C)Cc1ccc(C(=O)CCl)cc1,7.9µM*,-9%,·,+
SMILES,SARS PLpro yeast-1,AMA1 RON2 block,NS1 inh,SARS PLpro yeast-2
CC(C(=O)c1ccccc1)N1C(=O)c2ccccc2C1=O (configuration not stated),?,-4%,5%,i
CCN(CC)c1ccc2nc3c4ccccc4c(=O)cc-3oc2c1,-1%,-8%,1%,·
COc1ccc(Cl)cc1NS(=O)(=O)c1cn(C)nc1C,?,10%,-2%,i
CSc1nc(NCCN(C)C)c2sc3nc(-c4ccco4)c4c(c3c2n1)CCC4,·,-13%,·,·
COc1cccc(NC(=O)CC2SC(=Nc3ccccc3)NC2=O)c1 (configuration not stated),6%,0%,-3%,·
Cc1ccc2nc(Nc3nc(CSc4nnnn4-c4ccccc4)cc(=O)[nH]3)nc(C)c2c1,?,2%,2%,i
COCc1cc(C2C(C(=O)c3ccco3)=C(O)C(=O)N2CCOCCO)ccc1O (configuration not stated),2.8µM*,-3%,-8%,i
C[C@H]1CN([C@@H](C)CO)S(=O)(=O)c2ccc(Br)cc2O[C@H]1CN(C)C(=O)c1cccc(F)c1,·,-5%,·,·
CCOc1ccc(CCNC(=O)COC(=O)c2oc3ccccc3c2COC)cc1OCC,-4%,-18%,·,·
COc1ccc(C2Nc3ccccc3C(=O)N2Cc2ccco2)cc1COc1ccccc1F (configuration not stated),9%,-11%,5%,·
O=C(O)CCn1cc(C(=O)O)c(-c2ccccc2)n1,5%,0%,-2%,·
COc1ccc(S(=O)(=O)N2CCN(C(=O)c3cccc(S(=O)(=O)N4CCCC4)c3)CC2)cc1,·,8%,·,·
Cc1[nH]c(=S)sc1Cc1ccc(F)cc1,10µM*,22%[11.6 µM],-3%,i
CC(=O)Nc1ccc(S(=O)(=O)N[C@@H](C)C(=O)NC2CCCc3ccccc32)cc1 (some centres not stated),-4%,-9%,·,·
CCN(CC)C(=O)CSc1nc2cccnc2n1-c1ccccc1OC,-4%,-7%,-1%,·
Cc1c(C=O)c2ccccc2n1Cc1ccc([N+](=O)[O-])cc1,?,-22%,5%,i
CN1C(=O)SC(Nc2cccc3ccccc23)C1=O (configuration not stated),13µM*,30%,0%,i
Cc1nc(-c2ccccc2)sc1C1(C)CC(c2c(Cl)cccc2Cl)=NO1 (configuration not stated),-3%,-2%,?,·
O=C(N/N=C/c1ccc(O)c(O)c1O)/C(=C/c1ccc([N+](=O)[O-])cc1)NC(=O)c1ccccc1,2.5µM*,37%,-3%,i
C[C@@H]1CCC(=O)N(C[C@@H](C)CSc2ccccc2)CC1,10%,-2%,-20%,·
COc1cccc(OC)c1OC(=O)/C=C/c1ccc(C)o1,3%,-18%,-12%,·
O=[N+]([O-])c1ccc(N2CCN(Cc3ccccc3)CC2)s1,0%,5%,-4%,·
COc1ccc(C(=O)NCc2nnc(SCC(=O)NC3CCCC3)o2)cc1,0%,-2%,-9%,·
COc1nc(Nc2ccc(O)cc2)nc(OC(C(F)(F)F)C(F)(F)F)n1,1%,0%,-33%,·
CCNC(=S)N/N=C(\C)c1ccc(Cl)s1,?,39%,-33%,+
SMILES,SARS PLpro yeast-1,AMA1 RON2 block,NS1 inh,SARS PLpro yeast-2
Cc1nnc(C)n1/N=C/c1c(O)ccc2ccccc12,-1%,95%,-2%,·
CC(=O)c1ccc(S(=O)(=O)N2CCN(C(=O)CN3C(=O)NC4(CCCC4)C3=O)CC2)cc1,2%,-8%,·,·
Cc1c(C(=O)NC(=S)Nc2ccccc2N2CCCC2)cccc1[N+](=O)[O-],7.1µM*,7%[2.32 µM],23%,+
O=P(N1CCCCC1)(N1CCCCC1)C(Cl)(Cl)Cl,?,4%,-4%,i
O=[N+]([O-])c1ccc(NN=Cc2cccc(O)c2)nc1,·,7%,·,·
O=C(COC(=O)c1cc(S(=O)(=O)N2CCCC2)ccc1O)Nc1ccc(F)cc1F,-2%,-10%[11.6 µM],·,·
Cc1cc(NC(c2ccc(Cl)cc2)c2ccc3cccnc3c2O)no1 (configuration not stated),?,-30%,-171%,i
COc1cc(C(=O)NCC(=O)N/N=C(/C)c2cccs2)cc(OC)c1OC,?,7%,-3%,i
CCOC(=O)c1[nH]c2ccc(Cl)cc2c1NC(=O)c1nonc1C,?,9%,10%,+
